Compound activity (PubChem)
hgDAF-12 ag = H. glycines DAF-12 receptor agonists, primary screen, cell-based, luminescence, HEK293, GAL4 fusion, UAS-luciferase; AID 687014, 2013; 370,000 compounds, 1.8% hits; Nuclear hormone receptor DAF-12 (Heterodera glycines), GAL4 fusion; activation, % at 6.8 µM; HEK293 GAL4-hgDAF12 UAS-luciferase reporter, agonist luminescence; normalized to butyrate control;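 active means activation above a cutoff set at the mean of all screened compounds plus 3 SD, cut at about 10% in these data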;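 further: 0% = DMSO wells and 100% = sodium butyrate wells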
hcDAF12 agonist = H. contortus DAF-12 nuclear receptor activators, primary screen, cell-based, luminescence, HEK293, lit1-tk-luc reporter; HEK293 hcDAF-12 lit1-tk-luc reporter; 0% DMSO, 100% Δ7-dafachronic acid; activation, % at 6.8 µM; 370,000 compounds, 1.4% hits; AID 652067, 2013;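 active means activation above the mean of all tested compounds plus 3 SD, cut at about 5.5% in these data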;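 further: 100% = response to 3 µM Δ7-dafachronic acid high control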
SMARCA2 activ = SMARCA2 (BRM) function activators, primary screen, cell-based, luminescence, high throughput. 370,000 compounds, 1% hits. MG213 cells, MMTV-luciferase reporter, dexamethasone, overnight. activation, % at 9.1 µM; in the data active means activation above about 7.8%;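 further: 0% = vehicle wells and 100% = reference activator wells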
DAX1 inh-1 = DAX1 (NR0B1) inhibitors, primary screen, cell-based, HEK293, Gal4-DAX1, luciferase luminescence; inhibition, % at 6.75 µM; 340,000 compounds, 0.99% hits; HEK293 Gal4-DAX1 luciferase reporter; AID 504766, 2011;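 active means inhibition above the mean over all tested compounds plus 3 SD, cut at about 4.2% in these data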;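 further: 0% = DAX1-transfected cells with DMSO and 100% = empty-vector control cells with DMSO; inhibition shows as a rise in luminescence from relieved DAX1 repression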
Target sequence (P51843 207-470 limits assumed): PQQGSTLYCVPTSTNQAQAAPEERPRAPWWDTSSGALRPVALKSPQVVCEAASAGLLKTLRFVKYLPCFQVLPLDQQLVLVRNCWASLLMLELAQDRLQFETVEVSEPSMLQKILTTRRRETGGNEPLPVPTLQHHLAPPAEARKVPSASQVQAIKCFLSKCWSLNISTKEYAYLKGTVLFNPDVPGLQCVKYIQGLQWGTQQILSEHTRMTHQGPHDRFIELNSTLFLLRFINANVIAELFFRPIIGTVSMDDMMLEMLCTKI
DAX1 inh-2 = DAX1 (NR0B1) inhibitors on StAR promoter, primary screen, cell-based, luminescence, SF-1 (NR5A1), full-length DAX-1; 370,000 compounds, 1.1% hits; inhibition, % at 6.8 µM; HEK293T StAR-luciferase reporter, SF-1/DAX-1 repression relief; AID 652010, 2013;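 active means inhibition above the mean over all tested compounds plus 3 SD, cut at about 3.6% in these data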;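 further: 0% = DAX-1 cells with DMSO and 100% = cells lacking DAX-1 with DMSO; higher inhibition means more luminescence from relief of DAX-1 repression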
ssDAF12 agonist = S. stercoralis DAF-12 nuclear receptor activators, primary screen, cell-based, luminescence, HEK293, GRIP1 co-expression, lit1-tk-luc; Nuclear hormone receptor DAF-12 (Strongyloides stercoralis); HEK293 ssDAF-12/GRIP1 lit1-tk-luc reporter; % of 3 µM dafachronic acid response; activation, % at 6.8 µM; 370,000 compounds, 1% hits;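 active means activation above the mean over all tested compounds plus 3 SD, cut at about 0.9% in these data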;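 further: 0% = DMSO-only wells and 100% = 3 µM delta7-dafachronic acid wells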
SMARCA2 conf = SMARCA2 (BRM) function activators, confirmation, cell-based, luminescence, triplicate. activation, % at 9.1 µM. 3,500 compounds, 30% hits. shares compounds with SMARCA2 activ. AID 652260, 2013. MG213 cells, MMTV-luciferase with dexamethasone, overnight; MG213 cells expressing E1A, Rb sequestered; DMSO wells 0%, reference activator 100%;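 active means activation above its plate's cutoff, the mean activation of tested wells plus 3 SD, cut at about 7.9% in these data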
VP16 Luc act = GAL4-VP16 luciferase reporter activation, counter-screen for SMARCA2 (BRM) activator project, cell-based, pG5luc, luminescence, high throughput. shares compounds with SMARCA2 activ. HEK293 GAL4-VP16 pG5luc reporter; scaled: DMSO wells 0%, SAHA wells 100%. activation, % at 9.1 µM. 3,500 compounds, 41% hits. AID 686939, 2013;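 active means activation above the solvent-only control well mean plus 3 SD, averaged across control plates, cut at about 5.2% in these data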
The depositor's hits bear a star; x = not tested or not shown. Rows were chosen to be rich in hits. Some 4.8% of all compounds tested hit in one or more screens of this group.

SMILES | hgDAF-12 ag | hcDAF12 agonist | SMARCA2 activ | DAX1 inh-1 | DAX1 inh-2 | ssDAF12 agonist | SMARCA2 conf | VP16 Luc act
CSc1ccccc1C(=O)OCC(=O)NC1CCCCCCC1 | 2.9 | 0.0 | 0.2 | 0.0 | 0.7 | -1.2 | x | x
CC1=Nc2cc([N+](=O)[O-])ccc2NC(C)(C)C1 | 11.9* | 1.6 | 10.8* | 4.8* | 0.4 | -1.5 | 6.2 | 2.1
NNC(=O)[C@H](Cc1ccccc1)NC(=O)NCCc1ccccc1 | 1.9 | 0.9 | -2.5 | 0.5 | -0.3 | -1.1 | x | x
Brc1ccc2[nH]c3c(c2c1)CCC3 | -4.3 | -1.9 | -1.7 | -0.2 | -0.5 | -1.8 | x | x
Cc1occc1C(=O)NNC(=S)Nc1ccccc1 | 11.8* | 1.0 | 9.3* | 2.0 | 2.1 | -0.3 | 5.4 | 6.8*
c1ccc(C2Nc3ccccc3-c3nc4ccccc4n32)nc1 (stereo unspecified) | 9.9 | 0.3 | 10.1* | 0.8 | 1.0 | -0.3 | 1.3 | 1.0
COCc1nnc(NC(=O)CSCc2ccccc2)s1 | 3.2 | -0.5 | 0.0 | 1.1 | 0.5 | -0.9 | x | x
O=C(COc1ccc(S(=O)(=O)N2CCCC2)cc1)NCc1ccco1 | x | x | x | 1.9 | x | x | x | x
CCN(C)c1ccc(/C=N\n2nnnc2N)cc1 | 12.5* | -0.2 | 12.3* | 0.6 | -1.2 | -0.5 | 7.6 | 14.9*
Cc1nc2c(sc3nc(N4CCOCC4)c4c(c32)CC(C)(C)OC4)c(-c2ccc(Cl)cc2)c1C(=O)O | -0.4 | -0.7 | 8.4* | -1.4 | 0.0 | -1.3 | -5.3 | -0.4
COc1cccc2c1C(=O)c1ccc3ccccc3c1C2=O | x | x | x | 3.1 | x | x | x | x
Cc1ccc(S(=O)(=O)N/N=C/c2ccc(OS(=O)(=O)c3ccc(C)c([N+](=O)[O-])c3)cc2)cc1 | -0.3 | -1.3 | 2.6 | -0.9 | -1.4 | -0.8 | x | x
CSc1ccccc1NC(=O)c1cc(-c2ccc3c(c2)OCO3)on1 | 3.7 | 1.3 | 10.4* | 1.5 | 0.4 | -0.3 | 5.7 | 1.8
COC(=O)c1ccc(C[n+]2ccccc2)cc1 | 2.9 | -1.9 | 1.4 | -0.5 | -0.1 | -0.4 | x | x
O=C(N/N=C/c1ccccn1)c1ccc(Br)cc1 | 7.8 | 3.1 | 11.8* | -2.1 | -0.6 | 0.2 | -8.1 | 25.2*
Cc1cc(C)c2nc(-n3nc(C)cc3N)cc(C)c2c1 | 6.6 | 5.7* | 10.4* | 1.0 | 1.4 | -0.1 | 8.2* | 6.2*
CNc1cc(C)nc(N2CCOCC2)n1 | 7.5 | 1.9 | 8.7* | -0.8 | 3.0 | -0.2 | -1.1 | 0.7
COc1ccc(CCN2CC(C(=O)N(C)Cc3ccccc3OC)CCC2=O)cc1 (stereo unspecified) | -1.8 | -1.1 | 8.6* | -0.8 | -0.2 | -1.5 | -5.2 | -0.7
COc1ccccc1NC(=O)COc1ccc(Br)cc1CNCCCN1CCOCC1 | -0.4 | 0.6 | 1.5 | 0.1 | 1.0 | -0.7 | x | x
